High-throughput results as filed in PubChem BioAssay.
Most compounds without a hit are left out; they make up all but 3.6% or so of the library.
D1 antagonist: Antagonist of Human D 1 Dopamine Receptor: qHTS; HEK293 TREx D1 cells, calcium flux, dopamine EC80; active compounds read low; activity change, negative = inhibition, % at 10 µM; hit rate 3.2% among 360,000; in the data active = activity change below about -30%; note: % is set by controls: 0 for no effect and ±100 for the full control effect
Target sequence (P21728 whole entry, looked up): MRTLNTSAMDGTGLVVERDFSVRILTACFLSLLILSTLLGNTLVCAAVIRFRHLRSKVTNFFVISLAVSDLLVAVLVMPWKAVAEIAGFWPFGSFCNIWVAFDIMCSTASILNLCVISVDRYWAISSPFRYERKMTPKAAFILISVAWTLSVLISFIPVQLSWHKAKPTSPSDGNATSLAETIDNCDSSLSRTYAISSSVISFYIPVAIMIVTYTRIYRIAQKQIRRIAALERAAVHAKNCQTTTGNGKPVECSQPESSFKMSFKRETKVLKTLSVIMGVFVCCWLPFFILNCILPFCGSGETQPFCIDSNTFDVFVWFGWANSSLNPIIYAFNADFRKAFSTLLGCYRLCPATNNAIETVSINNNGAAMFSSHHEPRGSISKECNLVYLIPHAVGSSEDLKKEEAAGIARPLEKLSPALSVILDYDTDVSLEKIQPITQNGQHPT
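After overnight tetracycline induction at 30 C, force-coupled D1 HEK293 cells took up a no-wash calcium dye at room temperature. Compounds were added and monitored 180 s, and the response to EC80 dopamine was then recorded.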
TRHR PAM: qHTS for Small Molecule Agonists and Allosteric Enhancers of Human TRH Receptor: Primary Screen for Enhancers; TRHR cells, fluo-8 calcium fluorescence, EC20 TRH enhancement; hit rate 0.66% among 360,000; Thyrotropin-releasing hormone receptor (Homo sapiens), P34981; enhancement, % at 2 µM; in the data active = enhancement above about 30%; note: 0% is about no effect
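TRHR-expressing cells loaded with fluo-8 calcium dye were read kinetically (ex 480/em 530) during compound addition, then stimulated with an EC20 of TRH (10 nM final). Enhancement of the Gq-mediated intracellular calcium response was scored.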
D1 agonist: Allosteric Agonists of the Human D1 Dopamine Receptor: qHTS; hit rate 1% among 360,000; activation, % at 2 µM; HEK293 T-REx D1 cells, calcium flux, agonist mode; D(1A) dopamine receptor (Homo sapiens), P21728; note: 0% is about no effect
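Inducible HEK293 T-REx D1 cells, force-coupled to calcium signalling, were plated at 4000 cells/well with tetracycline and held overnight at 30 C. After no-wash calcium dye loading, compound-evoked calcium rise over 180 s flagged agonists.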
D1 PAM: Potentiators of Human D1 Dopamine Receptor: qHTS; D(1A) dopamine receptor (Homo sapiens), P21728; HEK293 TREx D1 cells, calcium flux, dopamine EC20 potentiation; potentiation, % at 10 µM; hit rate 0.036% among 360,000; AID 504651, 2011; in the data active = potentiation above about 30%; note: 0% is about no effect
LDHA inh: qHTS assay for inhibitors of human lactate dehydrogenase. L-lactate dehydrogenase A chain (Homo sapiens), P00338. purified LDHA, NADH/diaphorase-resazurin fluorescence; active compounds read low. activity change, % (values are at about 110 or 230 µM). hit rate 0.15% among 480,000. AID 1347041, 2019; in the data active = activity change below about -30%;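 note: plate controls were DMSO wells for no effect and wells without enzyme for full effect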
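Remaining NADH was detected by diaphorase (0.133 mg/mL) converting 37 µM resazurin to fluorescent resorufin, read at 0 and 20 minutes. The preceding 5-minute room-temperature reaction used 2 nM LDHA, 0.2 mM sodium pyruvate and 0.06 mM NADH at pH 7.4.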
TRHR agonist: qHTS for Small Molecule Agonists and Allosteric Enhancers of Human TRH Receptor: Primary Screen for Agonists. Thyrotropin-releasing hormone receptor (Homo sapiens), P34981. TRHR cells, calcium flux fluo-8, FDSS agonist mode. activation, % at 2 µM. hit rate 0.18% among 360,000. AID 493084, 2011; note: 0% is about no effect
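TRHR-expressing cells loaded with fluo-8 calcium dye; 23 nL library compound pin-transferred, kinetic FDSS fluorescence (Ex 480/Em 530) recorded about 180 s for agonist-induced calcium release, before a 10 nM TRH EC20 addition for potentiator mode.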
* marks the source's active call; other numbers are inactive results; nt = not tested or not shown; ! = not confirmed by another sample. Cut-off read from the data, not from the text of the source, unless noted: active = activation above about 30%; inactive = the rest.

SMILES	D1 antagonist	TRHR PAM	D1 agonist	D1 PAM	LDHA inh	TRHR agonist
Cc1cccn2c(Nc3ccccc3)c(-c3ccccn3)nc12	12	0	4	5	-1	0
CCN(Cc1cc2cccc(C)c2[nH]c1=O)C(=O)c1ccc(C(C)(C)C)cc1	nt	nt	nt	nt	3	nt
Cc1nc(-c2ccc(NC(=O)c3ccc(Br)o3)c(C)c2)no1	nt	nt	nt	nt	-4	nt
CCOc1cc(C(=S)N2CCOCC2)ccc1OS(=O)(=O)c1ccc(OC)cc1	-3	-6	14	-11	-2	0
Cc1cc(=O)oc2cc(OCCSCCN3CCCCC3)ccc12	-37*	-1	1	-4	-2	0
Cc1ccc(NC(=O)CN2CCC(C(N)=O)CC2)cc1F	nt	nt	nt	nt	-6	nt
Cc1cc(C(=O)CSc2nnc(CN3CCCC3)n2-c2ccccc2)c(C)n1C	nt	nt	nt	nt	2	nt
CC(C)c1cc(N2CCN(C(=O)c3ccco3)CC2)n2c(nc3ccccc32)c1C#N	-33*	-3	0	-3	-3	0
CCCS(=O)(=O)c1nc(S(=O)(=O)c2ccc(C)cc2)c(NCCCOC(C)C)s1	-41*	6	36*	-2	5	-1
O=C(COC(=O)c1c(F)cccc1Cl)c1ccc(C2CCCCC2)cc1	nt	nt	nt	nt	-4	nt
OCCn1c(-c2ccc3c(c2)OCO3)csc1=Nc1ccccc1	-8	2	1	-8	-1	0
O=C(NCc1ccccc1)C(c1ccccc1)N(Cc1ccc2c(c1)OCO2)C(=O)Cc1cccs1 (stereo not drawn)	-7	7	34*	-6	-6	-1
COc1ccc(OC)c(/C=C2\Cc3ccccc3C2=O)c1	nt	nt	nt	nt	-1	nt
Cc1cccc(OCC(O)Cn2c(=N)n(Cc3ccccc3)c3ccccc32)c1 (stereo not drawn)	-3	0	68*	-4	-18	2
COc1ccc2[nH]cc(CCNC(=O)C(C)(C)C)c2c1	nt	nt	nt	nt	9	nt
Cc1ccc(N=Nc2ccc(O)c3ncccc23)cc1C	-16	7	36*	-5	6	0
CCCNC(=S)NC1CCC(NC(=S)NCCC)CC1 (stereo not drawn)	nt	nt	nt	nt	-12	nt
O=C1Cc2cc(NS(=O)(=O)c3ccc(Cl)cc3)cc3c2N1CCC3	-4	5	5	2	2	-1
CCc1c(C)sc(NC(=O)CCCl)c1C#N	nt	nt	nt	nt	9	nt
CCOc1ccc(NC(=O)CSc2nnc(-c3ccc(C)cc3)c(-c3ccc(C)cc3)n2)cc1	2	-3	-4	-1	1	0
OCCC1CN(Cc2cccn2-c2nccs2)CCN1C1CCCCC1 (stereo not drawn)	0	-1	1	-1	-5	0
CC(C)(C)OCC(O)CN(CCO)CC(O)Cn1ccc2ccccc21 (stereo not drawn)	nt	nt	nt	nt	7	nt
Cc1cccc(N2CCN(S(=O)(=O)c3ccc4[nH]c(=O)ccc4c3)CC2)c1C	-35*	-1	13	-7	-1	0
O=C(CSc1nc2ccccc2s1)NCC1CCCO1 (stereo not drawn)	-33*	7	1	-8	-1	0
CN1CCCN(C(=O)CSc2ccccc2)CC1	30	31*	-2	-5	-2	0
SMILES	D1 antagonist	TRHR PAM	D1 agonist	D1 PAM	LDHA inh	TRHR agonist
Cc1ccc(N/N=C(\C#N)C(=O)c2ccsc2)cc1	-47*	5	9	-5	-6	1
O=C1CC(c2ccc(Cl)cc2Cl)c2c(n3c(nc4ccccc43)[nH]c2=O)N1 (stereo not drawn)	nt	nt	nt	nt	-2	nt
COc1ccc(C(=O)Nc2ccccc2N2CCOCC2)cc1[N+](=O)[O-]	-32*	0	1	0	-8	0
O=[N+]([O-])c1cc(S(=O)(=O)Nc2ccccc2)ccc1N/N=C/c1ccc(C(F)(F)F)cc1	nt	nt	nt	nt	8	nt
COc1ccc(-n2c(O)c(/C=N/NS(=O)(=O)c3ccc(C)cc3)c3ccccc3c2=O)cc1OC	-6	2	53*	1	3	23
CCCS(=O)(=O)N1CCCC(C(=O)NCCCN2CCN(c3ccccc3F)CC2)C1 (stereo not drawn)	-38*	9	2	-6	-2	0
Cc1cc(Nc2ccccc2)nc(-c2ccccc2O)n1	-45*	6	4	-3	2	0
CCN(CC(=O)Nc1sc2c(c1C#N)CCC(C)C2)CC(=O)NC1CCS(=O)(=O)C1 (stereo not drawn)	-60*	13	9	-13	0	6
CCCCCCSc1ccc(-c2nc3ccc(C)cn3c2NCc2ccccc2)cc1	-36*	-1	0	-10	0	0
Clc1ccc(CCNc2ncnc3nc[nH]c23)cc1	-35*	4	19	-5	-11	-1
CC(C)c1ccc(NC(=O)CCCN2C(=S)NC(C)(C)CC2C)cc1 (stereo not drawn)	-33*	7	7	-12	0	0
O=C(CSc1ccccc1C(=O)NCc1ccccc1)NC1CCCCCCC1	-84*	-7	2	-5	-7	-1
Cc1cccc(Nc2cc(C)c3c(O)cccc3n2)c1C	-92*	-2	13	-10	0	6
CCc1nn(CC(=O)NCCCN2CCN(C)CC2)c(=O)c2cc3occc3n12	-37*!	4	2	0	-9	1
COc1ccc2c(c1)CCCN2C(N)=Nc1ccc(Cl)cc1	-44*	-9	49*	-10	-1	14
O=C(CCC(=O)OCc1ccc(Cl)cc1)Nc1ccc2c(c1)oc1ccccc12	nt	nt	nt	nt	9	nt
CCc1cccc2c(C3=CCN(C(=O)C(C)(C)C)CC3)c[nH]c12	nt	nt	nt	nt	14	nt
CCOC(=O)N1CCc2c(sc3c2c(=O)n(CCc2ccccc2)c(=O)n3Cc2cc(C)ccc2C)C1	-51*	1	2	-4	-15	1
COc1cc(SC)ccc1C(=O)Nc1cccc(S(=O)(=O)NC2=NCCCCC2)c1	-38*	-13	11	-6	-9	0
O=C(NNC(=S)NC(=O)c1ccccc1)c1ccncc1	nt	nt	nt	nt	-1	nt
Cc1ccc2c(=O)cc(C(=O)Nc3nc4ccc(C)cc4s3)oc2c1	nt	nt	nt	nt	-3	nt
Cc1ccc(NC(=O)c2ccccc2-c2ccccc2C(=O)O)cc1	-16	-5	0	-7	-2	0
COc1ccc(CCNC(=O)CCc2c(C)nc3cc(-c4cccc(F)c4)nn3c2C)cc1OC	-34*	6	2	0	-2	0
O=C(OCc1cccc(Cl)c1)c1ccccc1F	nt	nt	nt	nt	-4	nt
CCOc1cc2c(cc1C=O)OC(C)C2 (stereo not drawn)	2	8	2	4	-1	0
Cc1ccc(O)c(NC(=O)COc2ccc3c(=O)c(-c4ccccc4)c(C)oc3c2)c1	nt	nt	nt	nt	-3	nt
